This passage reports composite z-score and z-score results from PubChem BioAssay.

The nature of assay [1]: binders of probe aFSTL3 on microarray, primary screen, stem cell growth factor project, biochemical, small-molecule microarray, fluorescence 635/667 (AID 1064).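 Note: measures binding of the biotinylated anti-FSTL3 antibody to printed compounds.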 The conditions noted are these: higher = more signal.
A short description of assay [2]: binders from COS7 lysate, DM2A8 probe, primary screen, torsin A project, cell lysate, small-molecule microarray, fluorescence 635/667 (AID 1065). The conditions noted are these: higher = more signal, COS7 lysate expressing mutant human TOR1A.
A short description of assay [3]: binders of probe aFGF2 on microarray, primary screen, stem cell growth factor project, biochemical, small-molecule microarray, fluorescence 635/667 (AID 1067).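 Note: measures binding of biotinylated aFGF2 protein to printed compounds on slides; z-score merges feature fluorescence and signal-to-noise across triplicate slides.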 The conditions noted are these: higher = more signal.
Assay [4] can be described thus: binders of probe aFGF10 on microarray, primary screen, stem cell growth factor project, biochemical, small-molecule microarray, fluorescence 635/667 (AID 1071).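 Note: score merges 667 nm spot intensity and signal to noise from triplicate slides.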 To be noted: higher = more signal.
For assay [5], the target named is Neurogenic locus notch homolog protein 2 (Homo sapiens) (UniProt Q04721). Put plainly: Notch2 binders on small-molecule microarrays, primary screen, biochemical, small-molecule microarray, 635 nm fluorescence, stem cell growth factors (AID 1073). The conditions noted are these: Notch2 binding, higher = more signal.
Sequence of Neurogenic locus notch homolog protein 2 (Homo sapiens) (Q04721 whole entry, looked up, canonical isoform): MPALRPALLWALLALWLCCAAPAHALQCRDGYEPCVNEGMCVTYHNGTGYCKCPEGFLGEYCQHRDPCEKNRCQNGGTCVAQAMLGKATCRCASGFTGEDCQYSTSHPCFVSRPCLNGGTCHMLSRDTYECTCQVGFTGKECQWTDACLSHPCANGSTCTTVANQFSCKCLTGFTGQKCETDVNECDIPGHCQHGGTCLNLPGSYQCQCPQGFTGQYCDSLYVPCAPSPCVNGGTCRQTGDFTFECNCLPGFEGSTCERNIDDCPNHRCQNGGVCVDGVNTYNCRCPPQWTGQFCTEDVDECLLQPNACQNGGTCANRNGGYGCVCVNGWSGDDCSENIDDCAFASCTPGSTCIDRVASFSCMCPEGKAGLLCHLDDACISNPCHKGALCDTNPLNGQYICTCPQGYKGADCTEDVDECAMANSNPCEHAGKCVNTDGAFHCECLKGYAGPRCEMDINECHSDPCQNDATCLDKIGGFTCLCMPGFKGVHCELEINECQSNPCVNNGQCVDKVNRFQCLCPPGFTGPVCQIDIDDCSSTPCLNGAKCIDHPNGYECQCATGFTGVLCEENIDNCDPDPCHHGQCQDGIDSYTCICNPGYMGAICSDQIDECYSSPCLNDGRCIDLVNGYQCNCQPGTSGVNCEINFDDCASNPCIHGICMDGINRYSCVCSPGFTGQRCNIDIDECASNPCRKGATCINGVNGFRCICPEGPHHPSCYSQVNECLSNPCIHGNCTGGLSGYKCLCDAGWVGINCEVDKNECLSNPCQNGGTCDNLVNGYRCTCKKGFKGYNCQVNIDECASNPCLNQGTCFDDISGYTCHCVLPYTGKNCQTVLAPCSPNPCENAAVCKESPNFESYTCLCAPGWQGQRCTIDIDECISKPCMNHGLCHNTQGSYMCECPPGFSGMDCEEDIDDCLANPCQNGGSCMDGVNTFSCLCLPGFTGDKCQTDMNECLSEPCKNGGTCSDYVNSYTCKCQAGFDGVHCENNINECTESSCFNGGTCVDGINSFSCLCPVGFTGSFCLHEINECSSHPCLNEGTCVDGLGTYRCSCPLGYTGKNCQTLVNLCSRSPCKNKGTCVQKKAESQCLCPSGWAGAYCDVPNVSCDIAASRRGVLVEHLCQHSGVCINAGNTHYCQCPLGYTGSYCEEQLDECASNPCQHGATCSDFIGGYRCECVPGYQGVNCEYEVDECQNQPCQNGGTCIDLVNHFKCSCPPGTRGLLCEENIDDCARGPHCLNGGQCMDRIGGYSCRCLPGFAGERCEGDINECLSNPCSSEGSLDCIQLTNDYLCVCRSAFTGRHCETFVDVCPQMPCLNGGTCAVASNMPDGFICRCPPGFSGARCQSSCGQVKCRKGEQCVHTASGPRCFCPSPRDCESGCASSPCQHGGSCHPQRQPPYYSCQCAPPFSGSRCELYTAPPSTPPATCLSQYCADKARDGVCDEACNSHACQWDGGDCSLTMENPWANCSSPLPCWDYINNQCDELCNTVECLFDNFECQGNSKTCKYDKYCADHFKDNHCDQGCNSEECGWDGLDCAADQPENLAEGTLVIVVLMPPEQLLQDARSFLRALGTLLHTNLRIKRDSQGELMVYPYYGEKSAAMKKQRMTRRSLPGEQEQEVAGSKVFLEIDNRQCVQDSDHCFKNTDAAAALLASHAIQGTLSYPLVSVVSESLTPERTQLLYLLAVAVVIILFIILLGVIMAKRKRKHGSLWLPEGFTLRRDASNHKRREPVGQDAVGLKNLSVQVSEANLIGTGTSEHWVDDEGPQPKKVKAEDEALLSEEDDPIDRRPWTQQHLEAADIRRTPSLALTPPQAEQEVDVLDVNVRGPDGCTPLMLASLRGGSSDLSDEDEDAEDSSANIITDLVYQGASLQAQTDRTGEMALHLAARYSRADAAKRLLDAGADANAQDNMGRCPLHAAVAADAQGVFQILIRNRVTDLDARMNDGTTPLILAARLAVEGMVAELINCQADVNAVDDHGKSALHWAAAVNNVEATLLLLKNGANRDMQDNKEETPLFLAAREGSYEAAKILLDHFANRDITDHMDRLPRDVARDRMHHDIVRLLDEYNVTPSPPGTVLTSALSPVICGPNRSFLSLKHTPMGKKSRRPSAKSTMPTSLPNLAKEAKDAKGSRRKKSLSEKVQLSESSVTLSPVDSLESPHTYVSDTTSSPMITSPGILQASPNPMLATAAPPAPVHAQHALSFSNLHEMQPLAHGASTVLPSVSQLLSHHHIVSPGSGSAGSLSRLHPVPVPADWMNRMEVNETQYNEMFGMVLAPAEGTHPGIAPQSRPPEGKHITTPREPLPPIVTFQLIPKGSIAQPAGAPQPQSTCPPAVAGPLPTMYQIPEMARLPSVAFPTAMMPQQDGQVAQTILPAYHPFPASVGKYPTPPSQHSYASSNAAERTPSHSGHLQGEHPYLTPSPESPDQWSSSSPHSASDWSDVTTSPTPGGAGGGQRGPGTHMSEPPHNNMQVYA
For assay [6], the target named is Pro-neuregulin-1, membrane-bound isoform (Homo sapiens) (UniProt Q02297). Put plainly: NRG1 binders on small-molecule microarrays, primary screen, psychiatric disease protein project, biochemical, small-molecule microarray, fluorescence 635/667 (AID 1075).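 Note: score combines 667 nm spot fluorescence with signal to noise.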 To be noted: NRG1 binding, 635 nm fluorescence, higher = more signal.
Assay [7] concerns Neuregulin-1 EGF-like domain. Put plainly: binders of neuregulin-1 EGF-like domain, primary screen, biochemical, small-molecule microarray, 635 nm fluorescence (AID 1081).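 Note: binding of the protein to compounds printed on small-molecule microarray slides.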 To be noted: small-molecule microarray binding, higher = more signal.
Assay [8] can be described thus: FRG1 promoter luciferase signal modulators, primary screen, FRG1 inhibition for FSHD, cell-based, C2C12 myotubes, firefly/Renilla luciferase, luminescence (AID 1084). The conditions noted are these: higher = more signal, called active from +8 up or from −8 down.
A short description of assay [9]: binders of probe aFST on microarray, primary screen, stem cell growth factor project, biochemical, small-molecule microarray, fluorescence 635/667 (AID 1086).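 Note: score merges 667 nm fluorescence with signal-to-noise of each printed compound spot.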 The conditions noted are these: higher = more signal.
Assay [10] can be described thus: binders of probe aHhip on microarray, primary screen, stem cell growth factor project, biochemical, small-molecule microarray, fluorescence 635/667 (AID 1087).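 Note: score merges spot fluorescence at 667nm with spot signal to noise ratio.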 To be noted: higher = more signal.
Assay [11] concerns PRMT1 (protein arginine N-methyltransferase 1). Put plainly: PRMT1 binders on small-molecule microarrays, primary screen, biochemical, small-molecule microarray, 635 nm fluorescence (AID 1088).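 Note: binding of Prmt1 protein to compounds spotted on small-molecule microarray slides.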 To be noted: small-molecule microarray binding, higher = more signal.
The nature of assay [12]: yeast growth modulation, basal conditions, primary screen, YJM789 clinical isolate, OD600, 24 h (AID 1089).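 Note: growth of clinical yeast isolate S. cerevisiae YJM 789 seeded 1000 cells per well; test concentration not given here.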 The conditions noted are these: S. cerevisiae YJM789 growth, higher = more signal, called active from +8 up or from −8 down.
Assay [13] is described as follows: fission yeast growth modulation, primary screen, strain 972, OD600, 24 h, no modulator (AID 1090).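 Note: basal condition with compound alone and no growth modifier present; test concentration not given here.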 The conditions noted are these: S. pombe 972 growth, higher = more signal, called active from +8 up or from −8 down.
Assay [14] in a line: S. cerevisiae growth modulation with rapamycin, primary screen, strain BY4716, OD600, 96 h (AID 1091). Note: test concentration not given here. To be noted: higher = more signal, called active from +8 up or from −8 down.
For assay [15], the target named is Torsin-1A-interacting protein 2 (Homo sapiens) (UniProt Q8NFQ8). Put plainly: LULL1 binders on small-molecule microarray, primary screen, cell lysate, human LULL1 lysate, 635/667 nm fluorescence (AID 1092).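 Note: probe is lysate of COS7 cells overexpressing human LULL1; score merges per-feature 667 nm fluorescence with signal-to-noise.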 The conditions noted are these: hLULL1 lysate binding, 635 nm fluorescence, higher = more signal.
Assay [16] can be described thus: E. coli growth modulation, two-sided OD650, primary screen, E. coli filamentation project, strain DRC41, 24 h (AID 1093).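 Note: MC1000 strain lacking acrAB efflux and sulA so SOS filamentation is blocked; test concentration not given here.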 The conditions noted are these: OD650, 24 h, higher = more signal, called active from +8 up or from −8 down.
Assay [17] can be described thus: small-molecule microarray binders of probe aLefty2, primary screen, biochemical, biotinylated probe, 635/667 nm fluorescence (AID 1094).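 Note: score merges spot fluorescence near 667 nm with spot signal-to-noise ratio.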 The conditions noted are these: higher = more signal.
Assay [18] deals with Noggin (protein binding on small-molecule microarray). Put plainly: Noggin binders on small-molecule microarray, primary screen, biochemical, 635/667 nm fluorescence (AID 1095).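 Note: score merges 667 nm feature fluorescence with signal to noise over triplicate slides.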 The conditions noted are these: 635 nm fluorescence, higher = more signal.
Assay [19] addresses Neurogenic locus notch homolog protein 3 (Homo sapiens) (UniProt Q9UM47). Put plainly: NOTCH3 binders on small-molecule microarray, primary screen, biochemical, 635/667 nm fluorescence (AID 1096). To be noted: NOTCH3 binding, 635 nm fluorescence, higher = more signal.
The nature of assay [20]: small-molecule microarray binders of probe aEGFR, primary screen, biochemical, biotinylated probe, 635/667 nm fluorescence (AID 1097).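 Note: probe is a biotinylated anti-EGFR antibody binding compounds printed on slides; score combines fluorescence near 667 nm and signal to noise of each spot.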 To be noted: higher = more signal.

Calls of active or inactive are those of the source.

Sequence of Neurogenic locus notch homolog protein 3 (Homo sapiens) (Q9UM47 whole entry, looked up): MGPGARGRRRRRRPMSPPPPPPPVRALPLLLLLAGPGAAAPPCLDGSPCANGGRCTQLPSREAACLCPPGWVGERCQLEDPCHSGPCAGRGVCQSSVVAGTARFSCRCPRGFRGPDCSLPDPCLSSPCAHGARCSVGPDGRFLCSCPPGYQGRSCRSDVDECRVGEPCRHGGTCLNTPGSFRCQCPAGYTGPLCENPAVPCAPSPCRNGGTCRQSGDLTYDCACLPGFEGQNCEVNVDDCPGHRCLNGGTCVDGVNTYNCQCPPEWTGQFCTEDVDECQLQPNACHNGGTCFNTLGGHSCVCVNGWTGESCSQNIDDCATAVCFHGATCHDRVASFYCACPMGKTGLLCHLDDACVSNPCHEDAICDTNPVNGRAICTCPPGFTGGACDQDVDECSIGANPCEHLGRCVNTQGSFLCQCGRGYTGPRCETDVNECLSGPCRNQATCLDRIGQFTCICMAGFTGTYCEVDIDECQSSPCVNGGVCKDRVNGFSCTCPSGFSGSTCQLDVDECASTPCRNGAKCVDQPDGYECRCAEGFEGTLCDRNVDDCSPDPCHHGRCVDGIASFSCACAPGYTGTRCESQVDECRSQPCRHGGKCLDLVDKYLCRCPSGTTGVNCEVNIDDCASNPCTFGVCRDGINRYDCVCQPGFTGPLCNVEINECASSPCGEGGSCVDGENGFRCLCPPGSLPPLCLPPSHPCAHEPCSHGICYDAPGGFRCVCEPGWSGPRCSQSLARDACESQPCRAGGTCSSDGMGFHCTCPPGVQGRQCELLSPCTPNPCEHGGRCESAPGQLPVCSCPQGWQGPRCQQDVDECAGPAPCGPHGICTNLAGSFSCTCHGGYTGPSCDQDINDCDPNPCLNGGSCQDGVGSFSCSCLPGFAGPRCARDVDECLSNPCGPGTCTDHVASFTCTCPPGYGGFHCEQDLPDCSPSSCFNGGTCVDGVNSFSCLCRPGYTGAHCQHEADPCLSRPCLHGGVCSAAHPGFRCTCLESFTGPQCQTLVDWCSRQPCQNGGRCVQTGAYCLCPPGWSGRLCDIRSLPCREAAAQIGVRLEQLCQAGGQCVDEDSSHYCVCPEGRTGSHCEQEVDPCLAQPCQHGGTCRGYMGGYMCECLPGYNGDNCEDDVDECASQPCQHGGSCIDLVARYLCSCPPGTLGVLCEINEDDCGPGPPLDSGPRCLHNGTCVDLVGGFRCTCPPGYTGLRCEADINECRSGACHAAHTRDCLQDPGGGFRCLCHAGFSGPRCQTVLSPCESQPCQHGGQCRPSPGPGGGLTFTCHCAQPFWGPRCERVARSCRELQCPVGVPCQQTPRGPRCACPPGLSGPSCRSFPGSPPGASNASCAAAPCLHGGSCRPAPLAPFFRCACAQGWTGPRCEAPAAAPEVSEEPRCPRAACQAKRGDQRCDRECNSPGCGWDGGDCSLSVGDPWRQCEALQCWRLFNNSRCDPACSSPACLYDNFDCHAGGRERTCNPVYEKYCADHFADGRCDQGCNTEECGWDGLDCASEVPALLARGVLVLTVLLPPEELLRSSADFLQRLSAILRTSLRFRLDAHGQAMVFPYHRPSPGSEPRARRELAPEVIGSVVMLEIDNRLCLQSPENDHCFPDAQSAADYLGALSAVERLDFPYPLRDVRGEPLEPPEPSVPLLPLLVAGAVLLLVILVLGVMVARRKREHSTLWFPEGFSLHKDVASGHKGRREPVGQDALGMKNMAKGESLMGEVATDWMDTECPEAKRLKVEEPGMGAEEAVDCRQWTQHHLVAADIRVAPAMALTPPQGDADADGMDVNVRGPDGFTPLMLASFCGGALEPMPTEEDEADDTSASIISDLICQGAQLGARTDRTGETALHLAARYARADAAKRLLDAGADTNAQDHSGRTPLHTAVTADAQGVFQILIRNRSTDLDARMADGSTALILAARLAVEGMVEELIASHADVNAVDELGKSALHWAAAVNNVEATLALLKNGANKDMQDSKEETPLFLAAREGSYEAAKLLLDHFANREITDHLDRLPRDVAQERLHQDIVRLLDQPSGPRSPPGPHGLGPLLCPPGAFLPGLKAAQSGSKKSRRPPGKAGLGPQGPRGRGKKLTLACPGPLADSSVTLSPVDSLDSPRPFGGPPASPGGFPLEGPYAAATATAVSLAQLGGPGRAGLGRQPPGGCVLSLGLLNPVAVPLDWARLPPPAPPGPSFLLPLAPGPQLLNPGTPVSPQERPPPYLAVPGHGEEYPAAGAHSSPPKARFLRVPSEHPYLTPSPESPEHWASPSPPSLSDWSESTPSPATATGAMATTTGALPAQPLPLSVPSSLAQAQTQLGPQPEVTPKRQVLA

Take `COc1cc(C(O)C2C=CC3C(=O)N(c4ccccc4)C(=O)C3N2Nc2ccccc2)cc(OC)c1OC` (stereo not given): the composite z-score worked out at 0.251 in [1]; 0.36 in [2]; 0.218 in assay [3]; 1.14 in assay [4]; 1.68 in assay [5]; 1.92 in [6]. In addition, the composite z-score in assay [7] is 1.17; in [9], 1.48; in assay [10], 0.189; in assay [11], 1.54; in assay [15], 3.71; in [17] it was 0.228. Further, the composite z-score was -0.124 in assay [18], 1.03 in [19] and 0.0473 in [20]. For the same compound, the z-score is 1.07 (inactive) in [8]; -0.722 (inactive) in assay [12]; 0.82 (inactive) in assay [13]; -0.205 (inactive) in assay [14]; -0.651 (inactive) in assay [16].

Consider `COCCOC(=O)N1C(=O)[C@@]2(c3cc(C#Cc4ccc(OC)cc4)ccc31)[C@H](c1ccc(OCCO)cc1)N1[C@H](c3ccccc3)[C@H](c3ccccc3)OC(=O)[C@H]1[C@@H]2C(=O)NC[C@H](O)c1ccccc1`, for which the composite z-score in assay [1] is 1.48; in [2], 0.628; in assay [3], 0.005; in [4], 0.703; in [5] it was 1.15; in assay [6] it was 0.455. For the same compound, the composite z-score in assay [7] is 1.2; in [9], 0.919; in assay [10], 0.28; in assay [11], 1.5; in assay [15], 2.31; in [17], 0.3. The composite z-score was 0.729 in [18], 1.1 in assay [19] and 0.259 in [20]. The z-score is 0.848 (inactive) in assay [8]; 3.3 (inactive) in assay [12]; 2.29 (inactive) in assay [13]; 7.99 (inactive) in assay [14]; 0.0136 (inactive) in [16].

Regarding `NC(=O)NCC#Cc1ccc2c(c1)[C@]1(C(=O)N2)[C@H](c2ccc(OCCO)cc2)N2[C@H](c3ccccc3)[C@H](c3ccccc3)OC(=O)[C@H]2[C@@H]1C(=O)O`, the composite z-score in [1] was -0.218; in assay [2] it was 1.36; in [3], -0.187; in assay [4] it was 0.23; in assay [5], -0.459; in assay [6], 1.68. In addition, the composite z-score is -0.269 in assay [7]; 0.0897 in assay [9]; -0.374 in assay [10]; -0.541 in assay [11]; -0.143 in [15]; -0.139 in [17]. Further, the composite z-score is -0.292 in assay [18], -0.343 in assay [19] and -0.209 in assay [20]. The z-score in assay [8] is 0.542 (inactive); in assay [12], 0.467 (inactive); in [13] it was -0.662 (inactive); in [14], 0.23 (inactive); in assay [16], 0.775 (inactive).

For `CC(C)(C)N1CC=CC23O[C@@H]4C=CCOC(=O)[C@@H]4[C@H]2C(=O)N(CCO)[C@@H]3C1=O` (stereo not given in full), the composite z-score is 0.56 in assay [1]; -0.483 in [2]; -0.206 in assay [3]; -0.437 in [4]; -0.638 in assay [5]; 1.87 in [6]. Also, the composite z-score in assay [7] is 1.66; in assay [9] it was -0.633; in assay [10] it was -0.274; in [11], 0.717; in assay [15], 1.34; in [17] it was -0.284. In addition, the composite z-score was -1.6 in assay [18], -0.337 in [19] and -0.205 in assay [20]. The z-score was 0.639 (inactive) in assay [8]; 0.573 (inactive) in [12]; -0.0445 (inactive) in [13]; 0.514 (inactive) in assay [14]; -0.594 (inactive) in assay [16].

`Cc1ccccc1C(O)C1C=CC2C(=O)N(c3ccccc3)C(=O)C2N1Nc1ccccc1` (stereo not given): the composite z-score is 0.457 in [1]; 0.573 in assay [2]; 0.133 in assay [3]; 1.15 in assay [4]; 1.61 in assay [5]; 2.18 in [6]. Also, the composite z-score in [7] amounted to 1.31; in [9], 1.06; in assay [10], 0.0741; in assay [11], 1.53; in assay [15] it was 3.42; in [17], 0.307. Besides, the values for the composite z-score in assay [18], in [19] and in assay [20] were 0.219, 1.03 and 0.183, respectively. Further, the z-score in assay [8] was -1.78 (inactive); in assay [12], 0.555 (inactive); in [13], 0.828 (inactive); in assay [14], 0.0369 (inactive); in assay [16] it was -0.555 (inactive).
